The values that follow come from PubChem BioAssay (EPA / NIEHS).

Several values for one entry are separate records, joined by “and”; a condition that tells them apart may be missing. Equal values may be shown once. Activity calls are given as the source filed them. How the source made its calls: active means hit-call score of the fitted dose curve at least 0.9, where 1 is the maximum; inactive means score below 0.9.

A short description of this test: BSK_LPS_PGE2: BioMAP Diversity Plus: LPS Assay for Prostaglandin E2 (PGE2) Biomarker Activity (AID 2283082).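 On AC50: secreted prostaglandin E2 measured by ELISA in LPS-stimulated co-culture.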 Conditions: primary human HUVEC with PBMC; actives raise or lower the signal. Summed up: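 LPS-activated HUVEC/PBMC co-culture; cmpd dosed, 24 h; PGE2 by ELISA; bidirectional fit vs DMSO; SRB (0.1%, TCA-fixed, 560 nm) in parallel plates for overt cytotox.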
Consider `CCCCCCCCCCCCc1cccc(S(=O)(=O)O)c1`, for which the outcome was inactive. The same measure, in the same setting: under `CC(C)N(C(=O)CCl)c1ccccc1` stands “inactive”; under `CN(C)C(=S)S`, “inactive”. The same measure, in the same setting: for `Oc1c(Br)cc(Br)cc1Br` the value was “inactive”; for `C[C@]12CC[C@@H](O)C[C@@H]1CC[C@@H]1[C@@H]2CC[C@]2(C)C(=O)CC[C@@H]12`, “inactive”. On the same count and under the same terms, under `O=C(O)COc1cc(Cl)c(Cl)cc1Cl` stands “inactive”. `Cc1ccc(OP(=O)(Oc2ccc(C)cc2C)Oc2ccc(C)cc2C)c(C)c1`: the outcome was inactive.

For the compound `C=CC(Cl)CCl` (centres undefined), the result was inactive. As to `[Cl][Sn]([c]1ccccc1)([c]1ccccc1)[c]1ccccc1`, the outcome was inactive. The same measure, in the same setting: for `COc1ccccc1N` the value was “inactive”; for `Cc1cccc(OP(=O)(Oc2cccc(C)c2)Oc2cccc(C)c2)c1`, “inactive”. On the same count and under the same terms, under `N#Cc1cccnc1` stands “inactive”. In the case of `OC(Cc1ccccc1Cl)(Cn1[nH]cnc1=S)C1(Cl)CC1` (centres undefined), the AC50 is 11.1 µM (active).

As to `CC1(C)[C@H](C(=O)O[C@H](C#N)c2cccc(Oc3ccccc3)c2)[C@@H]1/C=C(\Cl)C(F)(F)F`, the AC50 is 904 nM (active) and 862 nM (active). Consider `CCCCCCCCCCCCN(C)C`, for which the result was inactive. For the compound `OCCCCO`, the outcome was inactive. On the same count and under the same terms, for `Nc1ccc(N)cc1` the value was “inactive”. The same measure, in the same setting: under `COCC(=O)N(c1c(C)cccc1C)[C@H](C)C(=O)OC` stands “inactive”; under `CCOP(=S)(OCC)OP(=S)(OCC)OCC`, “inactive”. Still for that read-out and setting: under `Clc1cccc(Cl)c1` stands “inactive”.

Turning to `OC(Cc1ccccc1Cl)(Cn1cncn1)C1(Cl)CC1` (centres undefined), the AC50 is 2.02 µM (active). `Clc1cccc(Cl)c1Cl`: the outcome was inactive.

Turning to `NC(=O)CCl`, the result was inactive. `O=C(N[C@H]1CN2CCC1CC2)c1ccc2c(c1)OCCO2`: the AC50 is 2.86 µM (active).

As usually defined, the AC50 is the concentration at which the activity in the assay is half-maximal.
